An excerpt weighted towards active compounds, which were near 0.9% of everything screened.
Rhodamine autofl = qHTS Assay for Spectroscopic Profiling in Rhodamine Spectral Region; Rhodamine-region fluorescence, 547/598 nm, Tris buffer; active compounds read high; max dye-equivalent concentration, M; 59,000 tested, 0.05% active; in the data active means max dye-equivalent concentration above about 11 nM; inconclusive means between about 1.1 nM and that limit
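Steps: pin-transfer compounds into pH 8.0 Tris (100 mM), hold 15 min at room temperature, image with a 547/598 nm filter pair, and convert intensities to rhodamine-equivalent concentration using a six-point on-plate rhodamine series.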
Resorufin fluor = qHTS Assay for Spectroscopic Profiling in Resorufin Spectral Region | Compound fluorescence, resorufin region 547/598 nm, buffer; active compounds read high | 59,000 tested, 0.04% active | AID 588, 2007 | max dye-equivalent concentration, M
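Intrinsic fluorescence profiled in the resorufin window (ex 547 nm, em 598 nm) after 15 min at room temperature in pH 8.0 Tris buffer (100 mM); responses normalized against a six-point resorufin standard series as dye-equivalent concentration.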
Fluorescein fluor = qHTS Assay for Spectroscopic Profiling in Fluorescein Spectral Region. Compound autofluorescence, 480/540 nm, fluorescein-equivalent; active compounds read high. max fluorescein-equivalent concentration, M. 59,000 tested, 0.91% active; in the data active means max fluorescein-equivalent concentration above about 10 nM; inconclusive means between about 1.1 nM and that limit
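Compounds (23 nL) in 100 mM Tris pH 8.0, 15 min at room temperature, then fluorescence read at 480 nm excitation/540 nm emission. Signal converted to fluorescein-equivalent concentration from an on-plate fluorescein standard curve.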
TexasRed autofl = qHTS Assay for Spectroscopic Profiling in Texas Red Spectral Region. AID 587, 2007. Compound fluorescence, Texas Red channel, 547/618 nm; active compounds read high. max dye-equivalent concentration, M. 59,000 tested, 0.06% active; in the data active means max dye-equivalent concentration above about 10 nM; inconclusive means between about 1.1 nM and that limit
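Spectral interference profiling: each compound concentration's relative fluorescence, read with a 547 nm excitation and 618 nm emission filter pair, was normalized to a per-plate Texas Red standard curve.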
A488 fluor = qHTS Assay for Spectroscopic Profiling in A488 Spectral Region | max dye equivalency, M | compound autofluorescence, A488 spectral region, dye equivalency; Compound Type: qHTS ECL - MLSMR | 59,000 tested, 0.1% active
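Readout is A488 dye-equivalent concentration, calibrated by a per-plate six-point Alexa 488 series. Compounds in 100 mM Tris buffer pH 8.0 were incubated 15 min at room temperature. Plates were imaged using 480 nm excitation/540 nm emission filters.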
Of the large screens only hits and unclear results are named; the others gave an inactive call; ! = not confirmed by another sample. Unless noted, how the calls were made is not given here.

CC1CCN(c2nc3ccccc3nc2C(C#N)C(=O)NC2CCCCC2)CC1 (stereo not given)	Fluorescein fluor 1.4e-08M
Cn1cccc1C(=O)N1CCC[C@@]2(CCN(c3ccccc3)C2)C1	Fluorescein fluor 1.1e-08M
FC(F)(F)c1cc(CO[C@@H]2CCCN[C@H]2c2ccccc2)cc(C(F)(F)F)c1	TexasRed autofl inconclusive
Cc1ccc(C2C(C#N)=C(N)SC(N)=C2C#N)cc1	Fluorescein fluor 2.3e-08M
Cc1ccc(/C=c2\s/c(=C(/C#N)C(=O)N3CCCC3)n(Cc3ccco3)c2=O)s1	Fluorescein fluor 6.4e-08M, TexasRed autofl inconclusive, A488 fluor inconclusive
COc1cccc(Nc2ncc3nc(-c4ccc(Cl)cc4)c(=O)n(C[C@H]4CCCO4)c3n2)c1	none
C[C@@]12CCC(=O)C=C1CC[C@H]1[C@H]3CC[C@](O)(C(=O)CO)[C@]3(C)CC[C@@H]12	Fluorescein fluor inconclusive
COc1ccc(-c2cc([C@H](O)[C@@H]3CCCCN3)c3ccccc3n2)cc1	none
CC(=O)[C@@H]1[C@@H]2C(=O)N(Cc3ccccc3)C(=O)[C@@H]2C2c3ccccc3C=CN21 (stereo not given in full)	Fluorescein fluor 1.5e-08M
O=C(CN1c2cccc3cccc(c23)S1(=O)=O)N1CCOCC1	Fluorescein fluor 3.73e-08M, A488 fluor inconclusive
CCCCNC(=O)C(C#N)c1nc2ccccc2nc1N1CCN(Cc2ccc3c(c2)OCO3)CC1 (stereo not given)	Fluorescein fluor inconclusive
CCOC(=O)c1ccc2[nH]cc(C(C)=O)c(=O)c2c1	Fluorescein fluor 2.2e-08M
CN1C(=O)c2cccc(NCCCN3C(=O)c4ccccc4C3=O)c2C1=O	Fluorescein fluor 6.66e-08M, A488 fluor inconclusive
O=C(O)CCC/C=C\C[C@H]1[C@@H](/C=C\[C@@H](O)C2Cc3ccccc3C2)[C@H](F)C[C@H]1O	none
CCOc1cccc(C2C(C(=O)c3ccc(C)o3)=C(O)C(=O)N2c2nccs2)c1 (stereo not given)	Fluorescein fluor 4.3e-08M, A488 fluor inconclusive
CCN(CC)c1ccc2cc(C(=O)Nc3ccccn3)c(=O)oc2c1	Fluorescein fluor 5.4e-07M, A488 fluor 2.6e-08M
C=C1C[C@@]23C[C@]1(O)CC[C@@H]2[C@]12C=C[C@@H](O)[C@@](C)(C(=O)O1)[C@@H]2[C@@H]3C(=O)O	none
COC(=O)[C@@H](NC(=O)c1cc(-c2ccccc2)nc2ccccc12)c1ccccc1	none
COc1ccc(-c2coc3cc(O[C@@H]4O[C@@H](CO)[C@@H](O)[C@@H](O)[C@H]4O)cc(O)c3c2=O)cc1	none
CC1=CC(=C(C#N)c2nc3ccccc3s2)C=C(C)N1Cc1ccco1	Fluorescein fluor 1.94e-07M, A488 fluor inconclusive
CCN1C(=O)/C(=C2/SC(C)=C(C)N2CC)SC1=S	Fluorescein fluor 7.12e-08M, A488 fluor inconclusive
COc1ccc2nc(N3CCCC3)c(C#N)cc2c1	Fluorescein fluor 7.21e-08M, A488 fluor inconclusive
COc1ccc(OC)c(/C=c2\sc3nc(-c4cccs4)nn3c2=O)c1	Fluorescein fluor 1.8e-07M, A488 fluor inconclusive
COc1ccc(-c2nnc(-c3ccc(N(C)C)cc3)o2)cc1	TexasRed autofl inconclusive
CCN(CC)[C@@H](C)C(=O)N1c2ccccc2Sc2ccccc21	TexasRed autofl inconclusive
C=CCOC(=O)C(C#N)c1nc2ccccc2nc1N1CCN(Cc2ccc3c(c2)OCO3)CC1 (stereo not given)	Fluorescein fluor 1.2e-08M
O=c1oc2c(CN3CCCCCC3)c(O)ccc2cc1-c1nc2ccccc2[nH]1	Fluorescein fluor 3e-06M, A488 fluor 1.4e-07M
CCCOc1ccc(-c2nnc(-c3ccncc3)o2)cc1	Fluorescein fluor inconclusive
Cc1cc(C)c(S(=O)(=O)N(CC(=O)N2CCOCC2)C2CCCCC2)c(C)c1	none

High-throughput results (PubChem BioAssay)
